Several values for one entry are separate records, joined by “and”; a condition that tells them apart may be missing. Equal values may be shown once. About 79,000 compounds went through this panel and 15% of them were active in at least one assay; those are over-represented in the sample as a whole. Activity calls are given as the source filed them. Rule as the data show it: active = growth inhibition above about 70%; inactive = the rest.
Experiments:
[1] = NCI Yeast Anticancer Drug Screen. Data for the rad50 strain (AID 155);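 also: 0% = growth of vehicle-only cultures of the same strain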; settings: S. cerevisiae rad50 strain growth inhibition, active compounds read high
In short: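 DNA repair mutant yeast, compound exposure, growth read-out; inhibition is taken relative to vehicle.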

[2] = NCI Yeast Anticancer Drug Screen. Data for the mec2-1 strain (AID 157); settings: S. cerevisiae mec2-1 strain, active compounds read high
In short: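 Vehicle-treated cultures served as reference for growth inhibition of compound-exposed mec2-1 yeast.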

[3] = NCI Yeast Anticancer Drug Screen. Data for the sgs1 mgt1 strain (AID 161);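 also: 0% = growth of cultures given vehicle only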; settings: S. cerevisiae sgs1 mgt1 strain, active compounds read high
In short: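 Genetically altered yeast, compound exposure, growth inhibition relative to vehicle.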

[4] = NCI Yeast Anticancer Drug Screen. Data for the cln2 rad14 strain (AID 165);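 also: 0% = growth equal to vehicle treated cultures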; settings: S. cerevisiae cln2 rad14 strain, active compounds read high
In short: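 Each compound was tested on cln2 rad14 yeast. Inhibition of growth was calculated against vehicle-exposed controls.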

[5] = NCI Yeast Anticancer Drug Screen. Data for the bub3 strain (AID 167); settings: S. cerevisiae bub3 mutant strain, active compounds read high
In short: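 In this screen, a yeast mutant lacking normal mitotic checkpoint function is challenged with compound. Relative growth versus vehicle gives the inhibition value.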

[6] = NCI Yeast Anticancer Drug Screen. Data for the mlh1 rad18 strain (AID 175); settings: S. cerevisiae mlh1 rad18 strain growth inhibition, active compounds read high
In short: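 Vehicle-treated cultures served as the reference for growth inhibition in a yeast strain carrying DNA damage repair alterations exposed to each compound.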

[7] = at 5.0 µM (retest, dose inferred, filed as 0.5)
[8] = at 50.0 µM (retest, dose inferred, filed as 5.0)

Measured: growth inhibition

OCC(O)C(O)C(O)CO (stereo not drawn)
inactive: [1]; at 50.0 µM -5.35% and 10.4% and 7.75% | [2]; at 50.0 µM -8.1% and 4.3% and 14% | [3]; at 50.0 µM -16% and 7.05% and 14.4% | [4]; at 50.0 µM 4.25% and 2.85% and 13.9% | [5]; at 50.0 µM -45.7% and -5.45% and 0.05% | [6]; at 50.0 µM -8.35% and -4.45% and 10%

C[C@]12CC[C@H](O)C[C@@H]1CC[C@@H]1[C@@H]2CC[C@]2(C)[C@@H](c3cc(C(F)(F)F)n[nH]3)CC[C@@H]12
inactive: [1]; [7] 12% | [2]; [7] 3% | [2]; at 50.0 µM 61.6% | [3]; [7] 10% | [3]; at 50.0 µM 63% | [4]; [7] 7% | [4]; at 50.0 µM 68.9% | [5]; [7] -3% | [6]; [7] 12%
active: [1]; [8] 94% | [1]; at 50.0 µM 89.8% | [2]; [8] 86% | [3]; [8] 90% | [4]; [8] 92% | [5]; [8] 85% | [5]; at 50.0 µM 84.3% | [6]; [8] 96% | [6]; at 50.0 µM 88.7%

COC(=O)c1nnn(-c2ccc(S(N)(=O)=O)cc2)c1C(=O)c1ccc(Cl)c(Cl)c1
inactive: [1]; [7] 1% | [2]; [7] 22% | [3]; [7] 20% | [4]; [7] 19% | [5]; [7] 30% | [6]; [7] 22%
active: [1]; [8] 98% | [1]; at 50.0 µM 98.5% | [2]; [8] 99% | [2]; at 50.0 µM 98% | [3]; [8] 99% | [3]; at 50.0 µM 98.2% | [4]; [8] 98% | [4]; at 50.0 µM 96% | [5]; [8] 99% | [5]; at 50.0 µM 94.8% | [6]; [8] 99% | [6]; at 50.0 µM 98.3%

O=c1cc(CSc2ccc(Cl)cc2)occ1O
inactive: [2]; [7] -2% | [2]; [8] 17% | [2]; at 50.0 µM 13.4% | [3]; [7] 3% | [4]; [7] 7% | [4]; [8] 18% | [4]; at 50.0 µM 13.2% | [5]; [7] -3% | [5]; [8] 4% | [5]; at 50.0 µM 11.9% | [6]; [7] 2% | [6]; [8] 51% | [6]; at 50.0 µM 55%
active: [3]; [8] 72% | [3]; at 50.0 µM 87.2%

O=C1NC(=O)/C(=C/c2ccc(S(=O)(=O)N/N=C\C(O)C(O)C(O)C(O)CO)cc2)N1 (stereo not drawn)
inactive: [1]; at 50.0 µM 3.55% and -20.8% and 1.5% | [2]; at 50.0 µM -3.7% and 38.8% and 12.5% | [3]; at 50.0 µM -19.6% and 19.2% and -13.3% | [4]; at 50.0 µM 2.3% and 4.95% and 8.9% | [5]; at 50.0 µM -17.4% and -6.2% and 3.65% | [6]; at 50.0 µM 15.4% and 28.7% and 13.4%

C/C(=N/NC(=S)Nc1ccc(C)cc1)c1ccccn1
active: [2]; [8] 99% | [2]; at 50.0 µM 84.9% | [3]; [8] 99% | [3]; at 50.0 µM 88.5% | [4]; [8] 99% | [4]; at 50.0 µM 88.3% | [5]; [8] 99% | [5]; at 50.0 µM 90% | [6]; [8] 99% | [6]; at 50.0 µM 87.9%
inactive: [2]; [7] 33% | [3]; [7] 32% | [4]; [7] -15% | [5]; [7] -7% | [6]; [7] 20%

CN1c2ccccc2Sc2c1n[nH]c2-c1ccccc1
inactive: [1]; [7] -1% | [1]; [8] 64% | [2]; [7] -3% | [3]; [7] 0% | [4]; [7] 2% | [4]; [8] 68% | [5]; [7] -1% | [6]; [7] -4%
active: [2]; [8] 79% | [2]; at 50.0 µM 96.1% | [3]; [8] 79% | [3]; at 50.0 µM 98.8% | [4]; at 50.0 µM 98% | [5]; [8] 95% | [5]; at 50.0 µM 99% | [6]; [8] 91% | [6]; at 50.0 µM 98.8%

O=C1OC(C(O)CO)C(O)=C1O (stereo not drawn)
inactive: [1]; at 50.0 µM -17.1% and 7.7% and 12.5% | [2]; at 50.0 µM -25.8% and 0.65% and -15.2% | [3]; at 50.0 µM -4.15% and -7.6% and 14.5% | [4]; at 50.0 µM -0.75% and -1.55% and 7.15% | [5]; at 50.0 µM -1.7% and -0.25% and -0.3% | [6]; at 50.0 µM 1.6% and 8.75% and 6.45%

CCCCC#CCOC(=O)c1cc([N+](=O)[O-])cc([N+](=O)[O-])c1
active: [1]; [7] 97% | [1]; [8] 99% | [1]; at 50.0 µM 99.2% | [2]; [7] 99% | [2]; [8] 100% | [2]; at 50.0 µM 98.5% | [3]; [7] 99% | [3]; [8] 99% | [3]; at 50.0 µM 99.8% | [4]; [8] 99% | [4]; at 50.0 µM 99.3% | [5]; [7] 96% | [5]; [8] 100% | [5]; at 50.0 µM 99.3% | [6]; [7] 98% | [6]; [8] 99% | [6]; at 50.0 µM 98.8%
inactive: [4]; [7] 67%

O=Cc1c(O)ccc2ccccc12
active: [2]; [8] 98% | [2]; at 50.0 µM 99.4% | [3]; [8] 99% | [3]; at 50.0 µM 99.2% | [4]; [8] 99% | [4]; at 50.0 µM 99% | [5]; [8] 98% | [5]; at 50.0 µM 99.5% | [6]; [8] 98% | [6]; at 50.0 µM 99.2%
inactive: [2]; [7] 8% | [3]; [7] 11% | [4]; [7] 6% | [5]; [7] 2% | [6]; [7] 17%

C/C(CCn1[nH]c(=O)ccc1=O)=N\Nc1ccc([N+](=O)[O-])cc1[N+](=O)[O-]
active: [2]; [8] 98% | [3]; [8] 98% | [4]; [8] 81% | [5]; [8] 98% | [6]; [8] 98% | [6]; at 50.0 µM 73.2%
inactive: [2]; [7] 20% | [2]; at 50.0 µM -0.6% | [3]; [7] 27% | [3]; at 50.0 µM 19.6% | [4]; [7] 23% | [4]; at 50.0 µM 24.4% | [5]; [7] 32% | [5]; at 50.0 µM 25.9% | [6]; [7] 45%

O=C(CC(C(=O)O)C(c1ccccc1)[N+](=O)[O-])c1ccccc1 (stereo not drawn)
inactive: [1]; at 50.0 µM -4.1% and 6.9% and 6.55% | [2]; at 50.0 µM -5.4% and -10.8% and 16.7% | [3]; at 50.0 µM 4.4% and 6.3% and -17.4% | [4]; at 50.0 µM -67.8% and 15.6% and -18.9% | [5]; at 50.0 µM -9.65% and 9.1% and 5.6% | [6]; at 50.0 µM -2.55% and 22.1% and 32.6%

COc1ccc(C(=O)NCCN2CCN3Cc4[nH]c5ccccc5c4CC3C2)cc1 (stereo not drawn)
inactive: [2]; [7] -2% | [2]; [8] -5% | [2]; at 50.0 µM 1.85% | [3]; [7] -8% | [3]; [8] 8% | [3]; at 50.0 µM -6.4% | [4]; [7] -5% | [4]; [8] -2% | [4]; at 50.0 µM -17.6% | [5]; [7] -5% | [5]; [8] 1% | [5]; at 50.0 µM -5.05% | [6]; [7] -11% | [6]; [8] -3% | [6]; at 50.0 µM 11.7%

COc1ccc(C=C(C(=O)c2ccccc2)C(=O)c2ccccc2)cc1
inactive: [1]; [7] 12% | [2]; [7] -7% | [3]; [7] -6% | [4]; [7] 14% | [5]; [7] 16% | [6]; [7] -12%
active: [1]; [8] 95% | [1]; at 50.0 µM 91.3% | [2]; [8] 96% | [2]; at 50.0 µM 92.3% | [3]; [8] 94% | [3]; at 50.0 µM 91.3% | [4]; [8] 95% | [4]; at 50.0 µM 88.5% | [5]; [8] 98% | [5]; at 50.0 µM 92% | [6]; [8] 98% | [6]; at 50.0 µM 90.8%

C(=N\NC1=NCCN1)/c1ccc(-c2cn3cc(/C=N/NC4=NCCN4)ccc3n2)cc1
active: [2]; [7] 100% | [2]; [8] 99% | [2]; at 50.0 µM 97.8% | [3]; [7] 99% | [3]; [8] 100% | [3]; at 50.0 µM 99.3% | [4]; [7] 92% | [4]; [8] 98% | [4]; at 50.0 µM 98.1% | [5]; [7] 98% | [5]; [8] 99% | [5]; at 50.0 µM 99.3% | [6]; [7] 99% | [6]; [8] 99% | [6]; at 50.0 µM 99.4%

Clc1cccc2c(-c3ccccc3)c3cccc(Cl)c3cc12
inactive: [2]; [7] 3% | [2]; [8] 50% | [2]; at 50.0 µM 39.6% | [3]; [7] 8% | [3]; [8] 35% | [3]; at 50.0 µM 42.2% | [4]; [7] 6% | [4]; [8] 54% | [4]; at 50.0 µM 50.9% | [5]; [7] -2% | [5]; [8] 51% | [5]; at 50.0 µM 36.2% | [6]; [7] 1% | [6]; [8] 68%
active: [6]; at 50.0 µM 91.4%
